Measured values: paper PMC5540273 (PLoS ONE, 2017)

Columns and labels:
Settings in all cases: concentration: 1 μM, replicates: in singlicate; n = 1
[1] = tested on: MYLK
[2] = tested on: MYO3A
[3] = tested on: MYO3B
[4] = tested on: T1, NDR1
T1 construct: gene STK38

[5] = tested on: NDR2
[6] = tested on: NEK10
[7] = tested on: NEK11
[8] = tested on: NEK1
[9] = tested on: NEK2
[10] = tested on: NEK3
[11] = tested on: NEK4
[12] = tested on: NEK5
[13] = tested on: NEK6
[14] = tested on: NEK7
[15] = tested on: NEK9
[16] = tested on: T2, NIK
T2 construct: gene MAP3K14

[17] = tested on: T3, NIM1
T3 construct: gene MGC42105

[18] = tested on: NLK
[19] = tested on: T4, OSR1
T4 construct: gene OXSR1

[20] = tested on: PAK1
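Further: KINOMEscan kinase panel screen.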

| SMILES | %Inh [1] | %Inh [2] | %Inh [3] | %Inh [4] | %Inh [5] | %Inh [6] | %Inh [7] | %Inh [8] | %Inh [9] | %Inh [10] | %Inh [11] | %Inh [12] | %Inh [13] | %Inh [14] | %Inh [15] | %Inh [16] | %Inh [17] | %Inh [18] | %Inh [19] | %Inh [20] |
| --- | --- | --- | --- | --- | --- | --- | --- | --- | --- | --- | --- | --- | --- | --- | --- | --- | --- | --- | --- | --- |
| CCC(=O)c1c(-c2ccccc2)c2cc(Cl)ccc2c(=O)n1Cc1ccc(C(=O)O)cc1 | 0% | 0% | 3% | 0% | 0% | 0% | 0% | 0% | 0% | 22% | 0% | 0% | 0% | 0% | 0% | 0% | 0% | 0% | 0% | 0% |
| COc1cc2nccc(Nc3ccc(OCc4ccc(NC(C)=O)cc4)cc3)c2cc1OC.Cl [GW440135] | 13% | 20% | 0% | 0% | 0% | 12% | 0% | 0% | 0% | 0% | 0% | 0% | 0% | 100% | 94.8% | 16% | 24% | 10% | 0% | 0% |
| CCC(=O)c1c(-c2ccccc2)c2cc(Cl)ccc2c(=O)n1Cc1cc(S(C)(=O)=O)n(CCC(C)(C)O)n1 | 5% | 0% | 0% | 2% | 1% | 0% | 0% | 0% | 4% | 0% | 0% | 17% | 14% | 1% | 0% | 0% | 0% | 0% | 0% | 20% |
| Cc1ccc(-c2ccc3c(ccc4sc5c(c43)NC[C@@H](C)N=C5N(C)C)n2)cn1 | 0% | 0% | 0% | 0% | 0% | 0% | 0% | 0% | 0% | 20% | 0% | 0% | 0% | 0% | 0% | 0% | 0% | 0% | 0% | 0% |
| COC(=O)c1c(-c2ccccc2)c2cc(Br)ccc2c(=O)n1Cc1ccc(NC(=O)CCC(=O)O)cc1 | 29% | 100% | 0% | 0% | 0% | 0% | 0% | 0% | 0% | 13% | 1% | 0% | 7% | 18% | 11% | 0% | 2% | 0% | 14% | 15% |
| COc1cc2ncn(-c3cc(OCc4ccncc4Br)c(C(N)=O)s3)c2cc1OC [GW854278] | 72% | 0% | 9% | 0% | 17% | 0% | 0% | 0% | 33% | 29% | 0% | 2% | 0% | 0% | 0% | 25% | 10% | 0% | 0% | 1% |
| COc1cccc(C2=C(N(C)c3ccccc3)C(=O)NC2=O)c1 [SB-334865] | 1% | 22% | 0% | 16% | 0% | 22% | 0% | 0% | 0% | 26% | 0% | 0% | 0% | 0% | 0% | 100% | 21% | 29% | 0% | 1% |
| O=C1NC(=O)C(c2ccccc2)=C1Nc1cccc(O)c1 [SB-390534] | 37% | 17% | 21% | 0% | 0% | 0% | 16% | 0% | 16% | 30% | 13% | 0% | 0% | 14% | 0% | 3% | 100% | 0% | 0% | 0% |
| CN(C)c1cc(-c2ccc3c(N)n[nH]c3c2)nc(N)n1 [GSK2219329] | 0% | 11% | 0% | 17% | 0% | 0% | 0% | 0% | 0% | 0% | 0% | 2% | 0% | 0% | 0% | 0% | 21% | 1% | 0% | 9% |
| COc1cc2ncn(-c3cc(OCCCc4ccccc4)c(C(N)=O)s3)c2cc1OC [GSK205189] | 23% | 3% | 0% | 0% | 0% | 0% | 0% | 0% | 36% | 0% | 0% | 0% | 0% | 0% | 6% | 0% | 0% | 0% | 2% | 36% |
| Cc1cccc(-c2cc(-c3c[nH]nc3-c3ccccn3)ccn2)c1 [GW679395] | 32% | 7% | 0% | 15% | 0% | 24% | 0% | 0% | 0% | 3% | 0% | 7% | 0% | 0% | 0% | 19% | 6% | 32% | 0% | 24% |
| COc1cc2ncn(-c3cc(OCc4ccc(S(C)(=O)=O)cc4)c(C(N)=O)s3)c2cc1OC [GW869979] | 46% | 0% | 0% | 25% | 4% | 29% | 14% | 0% | 0% | 14% | 14% | 20% | 1% | 0% | 0% | 7% | 45% | 4% | 25% | 0% |
| COc1ccc(-c2coc3ccc(-c4nnc(SCc5cccc(C#N)c5)o4)cc23)cc1 | 6% | 20% | 49% | 7% | 0% | 0% | 0% | 0% | 5% | 7% | 3% | 0% | 16% | 0% | 0% | 2% | 5% | 0% | 0% | 18% |
| CN1C(=O)C(Nc2ccccc2)=C(c2ccccc2)C1=O [SB-300079] | 0% | 0% | 0% | 39% | 0% | 7% | 4% | 0% | 0% | 21% | 0% | 0% | 0% | 0% | 0% | 32% | 19% | 0% | 0% | 0% |
| COc1cc(Nc2ccnc3ccc(C(F)(F)F)cc23)cc(OC)c1OC [GW577382] | 0% | 12% | 10% | 13% | 1% | 10% | 0% | 0% | 0% | 3% | 5% | 13% | 2% | 3% | 13% | 0% | 85% | 73% | 14% | 0% |
| O=c1cc(N2CCOCC2)nc2n(Cc3ccc(F)c(Cl)c3)ccn12 [GSK2297099] | 9% | 8% | 0% | 9% | 0% | 0% | 0% | 0% | 0% | 13% | 0% | 9% | 0% | 61% | 64% | 0% | 17% | 14% | 6% | 5% |
| COc1cc(Nc2nccc(N3CCC(NC(=O)C4COc5ccccc5O4)C3)n2)cc(OC)c1OC (centres unmarked) [GSK1379761] | 13% | 46% | 0% | 27% | 40% | 0% | 64% | 39% | 11% | 42% | 7% | 97.3% | 21% | 49% | 37% | 42% | 28% | 5% | 2% | 0% |
| COc1cccc(-n2cnc3c(N)ncnc32)c1 [SKF-97416] | 31% | 8% | 20% | 28% | 12% | 18% | 35% | 0% | 0% | 21% | 0% | 8% | 8% | 0% | 0% | 27% | 61% | 0% | 24% | 20% |
| CCc1ccc(-c2ccc3c(c2)-c2nn(C)cc2S(=O)(=O)N3C)cc1 | 3% | 96.5% | 0% | 19% | 0% | 0% | 0% | 0% | 0% | 36% | 0% | 0% | 0% | 0% | 0% | 0% | 0% | 0% | 0% | 0% |
